Assay outcomes: PubChem, National Center for Advancing Translational Sciences (NCATS)
RORg inh – ROR gamma (mouse) transcription inhibition; P51450; Drosophila S2 Gal4-RORgamma UAS-luciferase reporter, 20 h; Potency, µM (highest dose often 53.6 µM), hits mostly inhibitors; hit rate 5.4% among 310,000; AID 2551; note: nearly all actives have a fitted effect of over 60% in size
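Drosophila S2 cells stably expressing Gal4-DBD/mouse RORγ fusion under metallothionein promoter plus UAS-luciferase; compound 1 h, then 700 uM CuSO4 induction for 20 h at ambient temperature; inhibition read as reduced luminescence.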
DT40 TDP1 CPT – growth inhibition of DT40 Tdp1-/-;hTDP1 cells with camptothecin (screen for TDP1 inhibitors); AID 686979; Potency, µM (highest dose often 46.2 µM), hits mostly inhibitors; chicken DT40 Tdp1-/-;hTDP1 cells + 20 nM CPT, ATP luminescence, 48 h; hit rate 12% among 420,000; note: nearly all actives have a fitted effect of over 55% in size
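Chicken DT40 Tdp1-/- cells stably complemented with human TDP1 were seeded at 400 cells/well in medium containing 20 nM camptothecin, exposed to pin-transferred compounds, and grown at 37 °C for at least 48 hr. Viability was read as ATP luminescence.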
TDP1 block – TDP1 (human) enzyme inhibition. recombinant TDP1, AlphaScreen DNA substrate cleavage. Potency, µM (series often up to 130 µM), hits mostly inhibitors. hit rate 0.28% among 350,000. AID 485290; note: nearly all actives have a fitted effect of over 40% in size
Target sequence (Q9NUW8 whole entry, looked up): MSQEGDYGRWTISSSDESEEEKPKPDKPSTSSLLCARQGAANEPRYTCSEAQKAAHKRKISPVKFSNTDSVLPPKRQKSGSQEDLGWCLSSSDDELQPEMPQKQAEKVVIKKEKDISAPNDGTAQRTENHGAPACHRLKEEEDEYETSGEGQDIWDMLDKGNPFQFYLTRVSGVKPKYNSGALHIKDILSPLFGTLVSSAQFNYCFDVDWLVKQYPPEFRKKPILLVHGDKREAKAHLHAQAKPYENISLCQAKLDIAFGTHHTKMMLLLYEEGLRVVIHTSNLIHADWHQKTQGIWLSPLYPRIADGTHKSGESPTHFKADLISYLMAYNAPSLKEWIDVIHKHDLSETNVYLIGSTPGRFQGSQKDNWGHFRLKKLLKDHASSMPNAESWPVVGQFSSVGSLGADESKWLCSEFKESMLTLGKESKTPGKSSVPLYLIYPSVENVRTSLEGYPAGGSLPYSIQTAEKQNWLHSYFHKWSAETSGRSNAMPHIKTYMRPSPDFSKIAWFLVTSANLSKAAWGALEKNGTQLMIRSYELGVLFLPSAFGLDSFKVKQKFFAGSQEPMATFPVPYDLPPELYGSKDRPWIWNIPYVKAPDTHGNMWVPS
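E. coli-derived human Tdp1, 1 nM final. Cpd preinc 15 min RT; substrate 15 nM final, 5 min RT; AS bead mix 10 ug/ml final, 10 min RT. Signal loss = tyrosine-FITC cleavage. No-enzyme wells = max signal.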
DT40 TDP1 no CPT – qHTS for Inhibitors of human tyrosyl-DNA phosphodiesterase 1 (TDP1): qHTS in cells in absence of CPT. DT40 Tdp1-/- hTDP1 cells, no CPT, ATP luminescence, 48 h. Potency, µM (series often up to 46.2 µM), actives largely listed as inhibitors. hit rate 15% among 420,000; note: nearly all actives have a fitted effect of over 55% in size
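DT40 Tdp1-/-;hTDP1 cells, no CPT (DMSO vehicle only), 400 cells/well; compounds pin-transferred; ≥48 hr, 37 °C; CellTiter-Glo 30 min RT dark, luminescence read.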
VP16 counter – inhibits Gal4-VP16 luciferase reporter, ROR gamma counter-screen. Drosophila S2 Gal4-VP16 UAS-luciferase, luminescence, 20 h. Potency, µM (series often up to 53.6 µM), usual class: inhibitors. hit rate 3.5% among 310,000;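 note: Gal4-VP16 expression switched on by copper sulfate through the metallothionein promoter; nearly all actives have a fitted effect of over 50% in size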
Large screens that a line does not name were inactive. Shown are actives, neighbours in structure and some others; about 19% of the full set was active somewhere. Calls come from the whole dose curve; as a rule, active = well fitted curve in the direction sought with a large enough effect; inconclusive = small, poorly fitted or top-dose-only effect, or another doubt; inactive = no such curve, though single readings can be large; an effect the other way counts as inactive or inconclusive.

Cc1nc(C)c(CCNC(=O)c2cccc(Cl)c2)s1	DT40 TDP1 CPT inconclusive, DT40 TDP1 no CPT inconclusive
COc1ccc(-c2noc(CC(=O)N(C)c3cc(Cl)c(OC)cc3OC)n2)cc1	DT40 TDP1 CPT inconclusive, DT40 TDP1 no CPT inconclusive (no result: RORg inh, VP16 counter)
COc1ccc(/C=C2\SC(=Nc3ccccc3)NC2=O)cc1	none (no result: DT40 TDP1 CPT, DT40 TDP1 no CPT)
O=C(CN1C(=O)C2CCCCN2C(=O)c2ccccc21)Nc1ccc(F)cc1 (stereo not given)	DT40 TDP1 CPT inconclusive, DT40 TDP1 no CPT inconclusive
COc1cccc(C2=CC(c3ccccc3F)n3ncc(C(=O)Nc4ccc(F)cc4)c3N2)c1 (stereo not given)	DT40 TDP1 CPT inconclusive, DT40 TDP1 no CPT 18.4µM (no result: RORg inh, VP16 counter)
Cc1ccc(CN2CCN(Cc3cc(=O)c4ccccc4[nH]3)CC2CCO)o1 (stereo not given)	none
CCCn1c(=S)[nH]c2cc(C(=O)N(CCO)Cc3ccccc3)ccc2c1=O	RORg inh 13µM, VP16 counter inconclusive
O=C(Nc1ccc(S(=O)(=O)O)cc1)c1ccc2c(c1)S(=O)(=O)c1ccccc1C2=O	none (no result: RORg inh, TDP1 block, VP16 counter)
Cc1nc2ccc(NC(=O)c3nn(C(C)C)c(=O)c4ccccc34)cc2s1	DT40 TDP1 CPT inconclusive, DT40 TDP1 no CPT inconclusive
CCOC(=O)c1c(NC(=O)C(C)N2CCN(S(=O)(=O)c3cccs3)CC2)sc2c1CCC(C)C2 (stereo not given)	DT40 TDP1 CPT 8.2µM, DT40 TDP1 no CPT 5.8µM
Cc1oc(-c2ccc(C(=O)NCc3cccc(F)c3)cc2)nc1COc1ccccc1	none (no result: RORg inh, VP16 counter)
CC1=NN(C2=NS(=O)(=O)c3ccccc32)C(C)(O)C1 (stereo not given)	RORg inh 1.3µM, DT40 TDP1 CPT 0.41µM, DT40 TDP1 no CPT 0.37µM, VP16 counter 3.5µM (no result: TDP1 block)
Cc1ccc(NC(=O)c2cccc(NC3=NC4CS(=O)(=O)CC4S3)c2)cc1 (stereo not given)	none (no result: TDP1 block)
CCOC(=O)C1CCN(C(=O)c2sc3nc(-c4ccccc4)cn3c2C)CC1	DT40 TDP1 CPT inconclusive, DT40 TDP1 no CPT 18µM
Cc1ccc(S(=O)(=O)CCC(=O)Nc2ccc3c(c2)OCO3)cc1	none
Cc1ccc(S(=O)(=O)NCCS(=O)(=O)N2CCN(c3ccc(F)cc3)CC2)cc1	DT40 TDP1 CPT inconclusive, DT40 TDP1 no CPT 11.6µM (no result: RORg inh, VP16 counter)
Cc1cc(C)c2c(c1)cc(C)c1nnc(SCC(=O)N3CCCc4ccccc43)n12	none
O=C(CSc1n[nH]c(-c2ccccc2)n1)N1CCN(c2ccc(F)cc2)CC1	DT40 TDP1 CPT inconclusive, DT40 TDP1 no CPT 23µM (no result: RORg inh, VP16 counter)
CC(=O)N1C(=O)C2(C(C#N)=C(N)Oc3n[nH]c(-c4ccccn4)c32)c2ccccc21 (stereo not given)	DT40 TDP1 CPT inconclusive, DT40 TDP1 no CPT 18µM
O=C(OCn1nnc2ccccc2c1=O)C1COc2ccccc2O1 (stereo not given)	none
CCCCc1ccc(NC(=O)OC)cc1	DT40 TDP1 no CPT inconclusive
CCCCCCCCN1C(=O)[C@H](CC(=O)NCc2ccc(OC)c(OC)c2)C[C@@]2(C(=O)OC)CC(C)(C)CC=C12	DT40 TDP1 CPT 18µM, DT40 TDP1 no CPT 18µM (no result: RORg inh, TDP1 block, VP16 counter)
CCc1ccccc1Nc1sc(C(=O)c2cccc(OC)c2)c(N)c1S(=O)(=O)c1ccccc1	DT40 TDP1 CPT inconclusive, DT40 TDP1 no CPT inconclusive (no result: RORg inh, VP16 counter)
CCOC(=O)/C=c1\s/c(=C\c2ccc3cc(OC)ccc3c2)c(=O)n1CC(=O)NCc1ccc2c(c1)OCO2	DT40 TDP1 CPT 6.5µM, DT40 TDP1 no CPT 9.2µM
COCCOC(=O)C(C#N)c1nc2ccccc2nc1N1CCCC1 (stereo not given)	none
Cc1ccc(-n2c(C)cc(/C=C3/C(=N)N4C(c5ccccc5)=CSC4=NC3=O)c2C)cc1	DT40 TDP1 CPT inconclusive, DT40 TDP1 no CPT 23µM
Cc1c(C(=O)OCc2ccccc2)[nH]c2c1C(=O)CC(c1ccc(N(C)C)cc1)C2 (stereo not given)	DT40 TDP1 CPT inconclusive (no result: RORg inh, VP16 counter)
Cc1oc2c(c1C(=O)NCc1cccnc1)C(=O)c1ccccc1C2=O	RORg inh inconclusive, DT40 TDP1 CPT 0.92µM, DT40 TDP1 no CPT 1µM, VP16 counter 4.5µM (no result: TDP1 block)
CCc1ccc(OCC(O)Cn2c(N3CCCCC3)nc3c2c(=O)[nH]c(=O)n3C)cc1 (stereo not given)	DT40 TDP1 CPT inconclusive, DT40 TDP1 no CPT inconclusive (no result: TDP1 block)
O=C1C(Cl)=C(NCCCN2CCOCC2)C(=O)c2ccccc21	DT40 TDP1 CPT 18.4µM, DT40 TDP1 no CPT 13µM (no result: RORg inh, TDP1 block, VP16 counter)
CC(C)(C#N)c1cc(Cn2cncn2)cc(C(C)(C)C#N)c1	none
CC(=O)c1ccc(NC(=O)C2CCCN2S(=O)(=O)c2ccc(C)cc2)cc1 (stereo not given)	DT40 TDP1 CPT inconclusive, DT40 TDP1 no CPT inconclusive
Cc1nc(C)c(-c2ccc(SCC(=O)Nc3ccccc3F)nn2)s1	DT40 TDP1 CPT inconclusive, DT40 TDP1 no CPT 15µM (no result: RORg inh, VP16 counter)
O=c1[nH]c2cc3c(cc2cc1C(c1nnnn1Cc1ccccc1)N1CCCCCC1)OCCO3 (stereo not given)	DT40 TDP1 CPT 16µM, DT40 TDP1 no CPT inconclusive, VP16 counter inconclusive
CCN(CC)S(=O)(=O)c1ccc(OC)c(NC(=O)C(C)Oc2ccc3c(C)cc(=O)oc3c2)c1 (stereo not given)	DT40 TDP1 CPT inconclusive, DT40 TDP1 no CPT 18µM
Fc1cccc2sc(Nc3nc4cc5c(cc4s3)OCCO5)nc12	RORg inh 5.6µM, DT40 TDP1 CPT inconclusive, DT40 TDP1 no CPT inconclusive, VP16 counter 11µM
COc1ccc(-c2oc3ccc(C)cc3c(=O)c2O)cc1OC	RORg inh 5µM, DT40 TDP1 CPT 12µM, DT40 TDP1 no CPT inconclusive, VP16 counter inconclusive
Oc1ccc(NCc2cccs2)cc1	RORg inh inconclusive, DT40 TDP1 CPT inconclusive, DT40 TDP1 no CPT 13µM, VP16 counter inconclusive
Cc1nc2ccccc2n1/N=C/c1ccc([N+](=O)[O-])s1	DT40 TDP1 CPT 3.7µM, DT40 TDP1 no CPT 5.2µM, VP16 counter 6.3µM
Cc1c(C)n(C)c2ccc(C(=O)NCCc3ccco3)cc12	DT40 TDP1 CPT inconclusive, DT40 TDP1 no CPT 16µM
COc1ccc2c(=O)c3c(=O)n(CCc4ccccc4)c(C)nc3oc2c1	none (no result: RORg inh, TDP1 block, VP16 counter)
COc1ccccc1OCc1nc(-c2ccc([N+](=O)[O-])cc2)no1	RORg inh inconclusive, DT40 TDP1 CPT inconclusive, DT40 TDP1 no CPT inconclusive
O=C(Nc1nnc(-c2ccccc2Cl)o1)c1ccc(S(=O)(=O)N2CCCCCC2)cc1	RORg inh 0.447µM, DT40 TDP1 CPT 4.61µM, DT40 TDP1 no CPT 5.8µM, VP16 counter 0.398µM
CCN(C(=O)Cc1nc(-c2ccc(OC)cc2)no1)c1cccc(Cl)c1	DT40 TDP1 CPT inconclusive, DT40 TDP1 no CPT 16µM (no result: RORg inh, VP16 counter)
CCOc1cc(-c2noc(CCCC(N)=O)n2)cc(Br)c1OC	none
Cc1cc(C(=O)CSc2nc3ccccc3o2)c(C)n1C1CC1	DT40 TDP1 CPT 21µM, DT40 TDP1 no CPT 15µM
O=C(NCc1ccccc1)c1ccc2c(=O)n(CCCN3CCCC3=O)c(=S)[nH]c2c1	none
COc1cc2c(cc1OC)CN(C(C)C(=O)N1CCc3ccccc31)CC2 (stereo not given)	DT40 TDP1 CPT inconclusive, DT40 TDP1 no CPT 18µM
COC(=O)c1ccc(NC(=O)CSc2n[nH]c(CC(C)C)n2)cc1	none (no result: RORg inh, TDP1 block, VP16 counter)
Nc1ncn(C(=S)Nc2ccccc2)n1	DT40 TDP1 CPT 1.16µM, DT40 TDP1 no CPT 1.3µM (no result: RORg inh, TDP1 block, VP16 counter)
C/C(=N\NC(=O)c1c(-c2ccccc2Cl)noc1C)c1cccc(NC(=O)C(C)C)c1	DT40 TDP1 CPT inconclusive, DT40 TDP1 no CPT 23.1µM
